Laboratory results reported in the supplement of paper PMC12645437, “Orthogonal IMiD-Degron Pairs Induce Selective Protein Degradation in Cells” (ACS Chemical Biology, 2025).
Whole data set: some 8,300 sequences, median “log2 fold change of degron read counts, EGFP-low vs EGFP+ sorted cells (limma voom), compound-induced degradation” near -1.1, cut for the highest 2% near 3.2. The list comes from a sample in which the highest values are over-represented; it also holds similar and randomly drawn sequences.

T1: CRBN, Q96SW2
T1 chain: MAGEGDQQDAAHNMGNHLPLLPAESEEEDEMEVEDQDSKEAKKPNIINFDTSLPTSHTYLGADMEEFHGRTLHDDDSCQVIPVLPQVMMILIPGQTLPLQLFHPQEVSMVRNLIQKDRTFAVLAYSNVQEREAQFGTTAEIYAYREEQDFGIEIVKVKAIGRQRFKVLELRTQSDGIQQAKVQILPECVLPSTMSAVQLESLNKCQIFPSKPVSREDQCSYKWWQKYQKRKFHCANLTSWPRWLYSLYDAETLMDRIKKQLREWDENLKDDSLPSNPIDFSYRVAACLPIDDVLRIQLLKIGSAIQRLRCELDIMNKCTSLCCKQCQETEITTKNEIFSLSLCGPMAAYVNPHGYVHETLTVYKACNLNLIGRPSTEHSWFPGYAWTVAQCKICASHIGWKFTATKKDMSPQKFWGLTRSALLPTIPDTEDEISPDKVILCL


Biological target: T1, CRBN, Q96SW2
Assay: log2 fold change of degron read counts, EGFP-low vs EGFP+ sorted cells (limma voom), compound-induced degradation; higher = more compound-induced degradation of the degron-EGFP fusion; degrons are variants of IKZF1/3 zinc finger 2; compound dose not given here
Conditions: Jurkat, 18 h
[1] = compound: compound 19 (5-tert-butyl-thalidomide)
[2] = compound: compound 22 (5-morpholino-thalidomide)
[3] = compound: compound 33 (diphenyl IMiD analogue)
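Note: pooled lentiviral library of zinc finger degron-EGFP fusions in mCherry-positive Jurkat cells, FACS-sorted after compound exposure, with degron abundance counted by next-generation sequencing.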

| Sequence | log2 fold change of degron read counts [1] | log2 fold change of degron read counts [2] | log2 fold change of degron read counts [3] | log2 fold change of degron read counts (compound: thalidomide) |
| --- | --- | --- | --- | --- |
| FYCNQCGRLFTQKGNLLRHIKL [46F_47Y_49N_50Q_52G_53R_54L_55F_67L_, Q9UKT9] | -1.45 | -2.33 | -2.01 | -1.7 |
| FKCDVCGAVFTQKGNLLRHIKL [46F_47K_49D_50V_52G_53A_54V_55F_67L_, Q9UKT9] | -3.26 | -3.42 | -3.55 | -2.43 |
| FVCDQCGAEFTQKGNLLRHIKL [46F_47V_49D_50Q_52G_53A_54E_55F_67L_, Q9UKT9] | -3.02 | -2.35 | -2.96 | -1.78 |
| FCCNQCGASFTQKGNLLRHIKL [46F_47C_49N_50Q_52G_53A_54S_55F_67L_, Q9UKT9] | -1.43 | -1.92 | -0.445 | -1.53 |
| LWCEICGFLCTQKGNLLRHIKL [46L_47W_49E_50I_52G_53F_54L_55C_67L_, Q9UKT9] | 1.13 | 1.39 | 1.44 | 0.295 |
| FKCNICGAHFTQKGNLLRHIKL [46F_47K_49N_50I_52G_53A_54H_55F_67L_, Q9UKT9] | -1.74 | -2.18 | -2.99 | -1.98 |
| FCCDICGAIFTQKGNLLRHIKL [46F_47C_49D_50I_52G_53A_54I_55F_67L_, Q9UKT9] | -0.218 | 0.0957 | 1.18 | 0.132 |
| FQCDICGAIFTQKGNLLRHIKL [46F_47Q_49D_50I_52G_53A_54I_55F_67L_, Q9UKT9] | -1.32 | 2.34 | 1.7 | 3.47 |
| FHCPVCGAIFTQKGNLLRHIKL [46F_47H_49P_50V_52G_53A_54I_55F_67L_, Q9UKT9] | 0.164 | 0.683 | 1.33 | -0.0983 |
| FRCPVCGAIFTQKGNLLRHIKL [46F_47R_49P_50V_52G_53A_54I_55F_67L_, Q9UKT9] | -1.67 | -0.943 | 0.606 | 0.832 |
| FRCNVCGAIFTQKGNLLRHIKL [46F_47R_49N_50V_52G_53A_54I_55F_67L_, Q9UKT9] | -1.97 | -2.04 | -0.492 | -0.595 |
| FQCNVCGAIFTQKGNLLRHIKL [46F_47Q_49N_50V_52G_53A_54I_55F_67L_, Q9UKT9] | -1.8 | 1.3 | 1.44 | 3.37 |
| FGCPVCGAIFTQKGNLLRHIKL [46F_47G_49P_50V_52G_53A_54I_55F_67L_, Q9UKT9] | 3.73 | 2.12 | 2.5 | 0.899 |
| FQCPVCGAIFTQKGNLLRHIKL [46F_47Q_49P_50V_52G_53A_54I_55F_67L_, Q9UKT9] | -0.448 | 3.15 | 2.64 | 3.53 |
| FFCPVCGAIFTQKGNLLRHIKL [46F_47F_49P_50V_52G_53A_54I_55F_67L_, Q9UKT9] | 1.97 | 2.07 | 0.852 | 0.24 |
| FKCDICGAIFTQKGNLLRHIKL [46F_47K_49D_50I_52G_53A_54I_55F_67L_, Q9UKT9] | -2.93 | -3.42 | -2.93 | -2.01 |
| FVCPVCGAIFTQKGNLLRHIKL [46F_47V_49P_50V_52G_53A_54I_55F_67L_, Q9UKT9] | -1.21 | 0.225 | 1.42 | 1.3 |
| FYCNVCGAIFTQKGNLLRHIKL [46F_47Y_49N_50V_52G_53A_54I_55F_67L_, Q9UKT9] | -0.301 | 0.0156 | -0.132 | -1.44 |
| FQCEQCGAWFTQKGNLLRHIKL [46F_47Q_49E_50Q_52G_53A_54W_55F_67L_, Q9UKT9] | -2.85 | -2.85 | -1.86 | -0.183 |
| FRCDICGAHFTQKGNLLRHIKL [46F_47R_49D_50I_52G_53A_54H_55F_67L_, Q9UKT9] | -1.41 | -1.53 | 0.162 | -1.18 |
| FACDVCGACFTQKGNLLRHIKL [46F_47A_49D_50V_52G_53A_54C_55F_67L_, Q9UKT9] | 1.83 | -0.406 | -0.331 | -2.56 |
| FKCNVCGANFTQKGNLLRHIKL [46F_47K_49N_50V_52G_53A_54N_55F_67L_, Q9UKT9] | -2.45 | -2.95 | -3.12 | -2.19 |
| FICNICGAYFTQKGNLLRHIKL [46F_47I_49N_50I_52G_53A_54Y_55F_67L_, Q9UKT9] | -1.5 | 0.102 | 1.22 | 0.967 |
| FLCNVCGALFTQKGNLLRHIKL [46F_47L_49N_50V_52G_53A_54L_55F_67L_, Q9UKT9] | -2.4 | -1.93 | -0.86 | -0.854 |
| FCCEICGHNFTQKGNLLRHIKL [46F_47C_49E_50I_52G_53H_54N_55F_67L_, Q9UKT9] | -3.4 | -2.63 | -3.12 | -2.76 |
| FQCDQCGANFTQKGNLLRHIKL [46F_47Q_49D_50Q_52G_53A_54N_55F_67L_, Q9UKT9] | -2.74 | -1.96 | -2.34 | -0.263 |
| FHCNICGAIFTQKGNLLRHIKL [46F_47H_49N_50I_52G_53A_54I_55F_67L_, Q9UKT9] | -0.569 | 0.345 | -0.0029 | -0.75 |
| FYCNICGAIFTQKGNLLRHIKL [46F_47Y_49N_50I_52G_53A_54I_55F_67L_, Q9UKT9] | 0.725 | 1.63 | 0.601 | -0.748 |
| FQCNICGAIFTQKGNLLRHIKL [46F_47Q_49N_50I_52G_53A_54I_55F_67L_, Q9UKT9] | -0.972 | 2.07 | 2.21 | 3.81 |
